# Results from the antibiotic and cytotoxicity screens of Wong et al. (2023).
# Screen size: about 39,000 compounds; about 1,500 (3.8%) were called active. The full list was thinned out, with actives kept by preference.
# Tested on: HSkMC (human skeletal muscle cells)
# Assay: cytotoxicity call (relative viability < 0.9)
# Conditions: 10 µM
row,Compound,cytotoxicity call
1,Cn1cnc(CCNC(=O)C[C@H]2CC[C@@H]3[C@H](COC[C@H](O)CN3C(=O)Nc3ccc(Cl)cc3)O2)c1,inactive
2,C[C@H](CO)N1C[C@H](C)[C@H](CN(C)Cc2ccc(C(F)(F)F)cc2)OCCCC[C@H](C)Oc2ccc(NC(=O)Nc3ccc4c(c3)OCO4)cc2C1=O,inactive
3,C[C@@H]1CN([C@@H](C)CO)C(=O)c2cc(NC(=O)Nc3ccc(C(F)(F)F)cc3)ccc2O[C@@H](C)CCCCO[C@H]1CN(C)C(=O)Cc1ccccc1,active
4,C[C@H]1CN([C@@H](C)CO)C(=O)Cc2cc(NC(=O)CCCCCC(=O)Nc3ccccc3N)ccc2O[C@@H]1CN(C)Cc1ccc(Cl)c(Cl)c1,inactive
5,CCc1cc(=O)oc2c(C)c(O[C@@H]3O[C@H](CO)[C@@H](O)[C@H](O)[C@H]3O)ccc12,active
6,C[C@H](CO)N1C[C@H](C)[C@H](CN(C)Cc2ccccc2)OCCCC[C@H](C)Oc2ccc(NC(=O)Nc3ccc(C(F)(F)F)cc3)cc2C1=O,active
7,C[C@H]1CN([C@@H](C)CO)C(=O)c2cc(NC(=O)Nc3ccccc3)ccc2O[C@@H]1CN(C)Cc1ccc(C(F)(F)F)cc1,inactive
8,C[C@H]1CN([C@@H](C)CO)C(=O)CCCn2cc(nn2)CO[C@@H]1CN(C)C(=O)c1ccc(N2CCN(C)CC2)cc1,inactive
9,Cc1ccc(S(=O)(=O)N(C)C[C@H]2Oc3ccc(NS(=O)(=O)c4cccs4)cc3CC(=O)N([C@@H](C)CO)C[C@@H]2C)cc1,inactive
10,C[C@H]1CN([C@@H](C)CO)C(=O)c2cccc(NS(=O)(=O)c3ccc(F)cc3)c2O[C@@H]1CN(C)C(=O)Nc1ccc(C(F)(F)F)cc1,inactive
11,Cc1ccc(S(=O)(=O)Nc2ccc3c(c2)C(=O)N([C@H](C)CO)C[C@@H](C)[C@@H](CN(C)Cc2ccc(Oc4ccccc4)cc2)O3)cc1,active
12,C[C@H](CO)N1C[C@H](C)[C@H](CN(C)Cc2ccc(-c3ccccc3)cc2)Oc2ccc(NC(=O)Nc3cccc4ccccc34)cc2C1=O,active
13,C[C@@H]1CN([C@H](C)CO)C(=O)c2cc(NC(=O)Nc3ccc(F)cc3)ccc2O[C@H]1CN(C)Cc1ccc(Oc2ccccc2)cc1,inactive
14,C[C@@H]1CN([C@@H](C)CO)C(=O)c2cccc(NC(=O)Nc3ccc(C(F)(F)F)cc3)c2O[C@@H]1CN(C)Cc1ccc2c(c1)OCO2,inactive
15,Nc1c2c(nc3ccccc13)CCCC2,inactive
16,Cc1noc(C)c1NC(=O)N[C@H]1CC[C@@H](CC(=O)N2CCN(C)CC2)O[C@@H]1CO,inactive
17,C[C@@H]1CN([C@@H](C)CO)C(=O)Cc2cc(NS(=O)(=O)c3ccc(Cl)cc3)ccc2O[C@H]1CN(C)Cc1ccc(Cl)c(Cl)c1,active
18,COC1=C2C[C@H](C)C[C@H](OC)[C@@H](O)[C@H](C)/C=C(\C)[C@H](OC(N)=O)[C@H](OC)/C=C/C=C(\C)C(=O)NC(=CC1=O)C2=O,inactive
19,COc1ccc(S(=O)(=O)Nc2ccc3c(c2)C(=O)N([C@@H](C)CO)C[C@H](C)[C@@H](CN(C)C(=O)Nc2c(C)noc2C)O3)cc1,inactive
20,C[C@@H]1O[C@@H](O[C@@H]2[C@@H](O)[C@@H](O[C@@H]3O[C@@H](CO)[C@H](O)[C@H]3O)[C@H](OC(=O)[C@]34CCC(C)(C)C[C@H]3C3=CC[C@H]5[C@@]6(C)C[C@H](O)[C@H](O[C@@H]7O[C@@H](C)[C@H](O)[C@@H](O[C@@H]8OC[C@@H](O)[C@H](O)[C@H]8O[C@@H]8O[C@H](CO)[C@@H](O)[C@H](O)[C@H]8O)[C@H]7O)[C@@](C)(CO)[C@@H]6CC[C@@]5(C)[C@]3(C)C[C@H]4O)O[C@H]2C)[C@H](O)[C@H](O)[C@H]1O,inactive
21,C[C@@H]1CN([C@H](C)CO)C(=O)c2cccc(NC(=O)Nc3ccccc3)c2O[C@@H]1CN(C)Cc1ccc(C(F)(F)F)cc1,inactive
22,Cc1ccc(S(=O)(=O)Nc2ccc3c(c2)C(=O)N([C@H](C)CO)C[C@@H](C)[C@@H](CN(C)Cc2ccc(C(F)(F)F)cc2)OCCCC[C@@H](C)O3)cc1,inactive

row,Compound,cytotoxicity call
1,O=C(Nc1cccnc1)c1nc2ncccn2n1,inactive
2,CCCCCCc1ccc(O)cc1O.Nc1c2ccccc2nc2ccccc12,inactive
3,C[C@@H]1CCCCO[C@@H](CN(C)CC2CCCCC2)[C@H](C)CN([C@@H](C)CO)C(=O)c2cc(NC(=O)Nc3ccc(F)cc3)ccc2O1,inactive
4,O=C(C[C@@H]1C[C@@H]2c3cc(NS(=O)(=O)c4ccc(F)cc4)ccc3O[C@@H]2[C@H](CO)O1)NCCN1CCCCC1,inactive
5,CC(C)NC(=O)Nc1cccc2c1O[C@H](CN(C)Cc1ccc(C(=O)O)cc1)[C@H](C)CN([C@@H](C)CO)C2=O,inactive
6,CN(C)C1CCN(C(=O)c2cnc(-c3noc4cc(-c5ccccc5C(F)(F)F)ccc34)s2)CC1,inactive
7,C[C@H]1CN([C@@H](C)CO)C(=O)Cc2cc(NC(=O)Nc3ccccc3)ccc2O[C@H]1CN(C)S(C)(=O)=O,inactive
8,CC(C)(C)S(=O)N1Cc2cc(C(=O)N[C@@H]3CCN(Cc4ccccc4)C3)nc(-c3cccc(C#CCC4CCCC4)c3)c2[C@@H]1CCO (stereo partly specified),inactive
9,COc1ccc(-c2coc3cc(O)cc(OC)c3c2=O)cc1,inactive
10,C[C@@H]1CCCCO[C@@H](CN(C)Cc2ccc(Cl)c(Cl)c2)[C@@H](C)CN([C@@H](C)CO)C(=O)c2cc(NS(=O)(=O)c3ccccc3)ccc2O1,active
11,CC(C)NC(=O)Nc1ccc2c(c1)C(=O)N([C@H](C)CO)C[C@@H](C)[C@H](CN(C)S(C)(=O)=O)OCCCC[C@@H](C)O2,inactive
12,CNC1C(O)C(NC)C2OC3(O)C(=O)CC(C)OC3OC2C1O.Cl.Cl (stereo unspecified),inactive
13,O=C(Nc1ccc2ccccc2c1)c1ccc(Cl)cc1Cl,inactive
14,CCS(=O)(=O)N1C[C@]2(CN(C2)C(=O)Nc2c(noc2C)C)c2c(n(c3cc(ccc23)OC)C)[C@H]1CO,inactive
15,O=C(C[C@H]1C=C[C@H](NS(=O)(=O)c2ccc(F)cc2)[C@@H](CO)O1)NCCN1CCCCC1,inactive
16,Cc1ccc(C(=O)Nc2cccc(C(F)(F)F)c2)cc1Nc1nc(-c2cccnc2)nc2c1cnn2C,inactive
17,C[C@@H]1CCCCO[C@@H](CN(C)Cc2ccc3c(c2)OCO3)[C@H](C)CN([C@H](C)CO)C(=O)c2cc(NC(=O)Nc3ccc(C(F)(F)F)cc3)ccc2O1,active
18,C[C@@H]1CN([C@H](C)CO)C(=O)c2cc(NC(=O)c3ccccc3)ccc2O[C@@H](C)CCCCO[C@H]1CN(C)Cc1ccc(Cl)c(Cl)c1,inactive
19,C[C@@H]1CN([C@H](C)CO)C(=O)c2c(c3ccccc3n2C)-c2ccccc2CO[C@H]1CN(C)Cc1cccc(C(F)(F)F)c1,inactive
20,Cc1cc(C)nc(SCC(=O)NN)n1,inactive
21,C[C@@H]1CN([C@H](C)CO)C(=O)Cc2cc(NC(=O)Nc3ccc(C(F)(F)F)cc3)ccc2O[C@@H]1CN(C)S(=O)(=O)c1ccc(Cl)cc1,active
22,CN1C(=O)c2cc(NS(=O)(=O)c3cccc(F)c3)ccc2OC[C@H]2O[C@H](CC(=O)NCCN3CCCCC3)CC[C@@H]21,inactive

row,Compound,cytotoxicity call
1,COc1ccc(CN(C)C[C@H]2OCCCC[C@@H](C)Oc3ccc(NC(=O)Nc4cccc5ccccc45)cc3C(=O)N([C@@H](C)CO)C[C@H]2C)cc1,active
2,C=C(NC(=O)C(=C)NC(=O)c1csc(C2=N[C@@H]3c4csc(n4)[C@@H]4NC(=O)c5csc(n5)[C@H](C(C)(O)[C@@H](C)O)NC(=O)[C@H]5CSC(=N5)/C(=C/C)NC(=O)[C@H]([C@@H](C)O)NC(=O)c5csc(n5)[C@]3(CC2)NC(=O)[C@@H](C)NC(=O)C(=C)NC(=O)[C@@H](C)NC(=O)[C@@H]([C@H](C)CC)N[C@H]2C=Cc3c([C@@H](C)O)cc(nc3[C@@H]2O)C(=O)O[C@H]4C)n1)C(N)=O (stereo partly specified),inactive
3,Cc1noc(C)c1S(=O)(=O)N(C)C[C@H]1Oc2ccc(NC(=O)C3CCCCC3)cc2CC(=O)N([C@H](C)CO)C[C@@H]1C,inactive
4,Cc1ccc(S(=O)(=O)Nc2ccc3c(c2)C(=O)N([C@@H](C)CO)C[C@@H](C)[C@@H](CN(C)C(=O)Nc2ccc(C(F)(F)F)cc2)O3)cc1,inactive
5,C[C@@H]1CCCCO[C@H](CN(C)Cc2ccc(C(F)(F)F)cc2)[C@H](C)CN([C@@H](C)CO)C(=O)c2cc(NC(=O)Cc3ccccc3)ccc2O1,inactive
6,C[C@H](CO)N1C[C@H](C)[C@H](CN(C)S(=O)(=O)c2cn(C)cn2)Oc2c(NC(=O)Nc3ccc4c(c3)OCO4)cccc2C1=O,inactive
7,C[C@@H]1CN([C@H](C)CO)C(=O)c2cccc(NC(=O)Nc3ccc(C(F)(F)F)cc3)c2O[C@@H]1CN(C)S(=O)(=O)c1ccc(Cl)cc1,inactive
8,C[C@@H]1CCCCO[C@@H](CN(C)Cc2ccccc2)[C@H](C)CN([C@H](C)CO)C(=O)c2cc(NC(=O)Nc3ccc(C(F)(F)F)cc3)ccc2O1,inactive
9,CN1C(=O)c2cc(NC(=O)c3cnccn3)ccc2OC[C@H]2O[C@@H](CC(=O)N[C@@H]3CCN(Cc4ccccc4)C3)CC[C@@H]21,inactive
10,C[C@@H]1CN([C@H](C)CO)C(=O)c2cccc(NC(=O)Nc3ccc(F)cc3)c2O[C@H]1CN(C)Cc1ccc(-c2ccccc2)cc1,inactive
11,C[C@@H]1CN([C@@H](C)CO)C(=O)c2cc(C#Cc3ccccc3F)cnc2O[C@@H]1CN(C)C(=O)Cc1ccncc1,inactive
12,C[C@@H]1CN([C@H](C)CO)C(=O)c2cc(NC(=O)Nc3ccc(C(F)(F)F)cc3)ccc2O[C@H]1CN(C)Cc1ccc2c(c1)OCO2,inactive
13,CO[C@@]12[C@@H]3N[C@@H]3CN1C1=C(C(=O)C(N)=C(C)C1=O)[C@@H]2COC(N)=O,active
14,COc1ccc(S(=O)(=O)N(C)C[C@H]2OCCCC[C@@H](C)Oc3ccc(NC(=O)Nc4ccccc4)cc3C(=O)N([C@@H](C)CO)C[C@@H]2C)cc1,inactive
15,CSc1ccc2c(c1)N(CCC1CCCCN1C)c1ccccc1S2.Cl (stereo unspecified),inactive
16,C[C@@H]1CCCCO[C@H](CN(C)CC2CC2)[C@@H](C)CN([C@H](C)CO)C(=O)c2cc(NS(=O)(=O)c3ccc(Cl)cc3)ccc2O1,inactive
17,C[C@@H]1CCCCO[C@@H](CN(C)C(=O)Nc2cccc3ccccc23)[C@@H](C)CN([C@H](C)CO)C(=O)c2cc(NS(=O)(=O)c3cn(C)cn3)ccc2O1,inactive
18,C[C@@H]1CCCCO[C@H](CN(C)S(=O)(=O)c2cn(C)cn2)[C@@H](C)CN([C@H](C)CO)C(=O)c2cc(NS(=O)(=O)c3ccc(F)cc3)ccc2O1,inactive
19,Cc1ccc(S(=O)(=O)Nc2ccc3c(c2)C(=O)N([C@H](C)CO)C[C@H](C)[C@H](CN(C)S(=O)(=O)c2ccccc2)O3)cc1,inactive
20,O=C(Nc1ccc(C(F)(F)F)cc1)Nc1cccc(Cl)c1,active
21,C[C@H]1CN([C@@H](C)CO)C(=O)c2cccc(NC(=O)Nc3cccc4ccccc34)c2O[C@@H]1CN(C)S(=O)(=O)c1ccc(Cl)cc1,inactive
22,C[C@@H]1CN([C@@H](C)CO)C(=O)Cc2cc(NS(=O)(=O)c3ccccc3)ccc2O[C@@H]1CN(C)Cc1ccc(Oc2ccccc2)cc1,active
